SMILES strings stand for the structures. The panel holds about 83,000 compounds, 20% with a hit somewhere; the sample as a whole holds those more often.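 Each cell line was grown in a 96-well plate and treated with one concentration of compound for 48 hours. Values below 10 were considered active.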 Activity calls are given as the source filed them.

The subject of the assay is HL-60(TB) leukemia. Briefly: NCI-60 one-dose screen, 48 h (100 = growth as untreated, 0 = no growth, -100 = all killed). Particulars: 10 µM unless noted.
In the case of `Nc1ccn(Cc2nnc(CCC(=O)c3nc4ccccc4[nH]3)o2)c(=O)n1`, the growth is 80.5% (inactive).

Regarding `Cc1ccc(CNc2c3ccccc3nc3ccccc23)cc1`, the growth was 25.5% (inactive).

On to `O=C(Nc1ccc(-n2ccc3c(NC(=O)c4ccccc4)ncnc32)cc1)Nc1ccc(Cl)c(C(F)(F)F)c1`, for which the growth is 15.3% (inactive).

For `COc1cc(Nc2nc3ccccc3cc2C(=O)Nc2ccc(F)c(F)c2)cc(OC)c1OC`, the growth was 19.8% (inactive).

For `CO[C@H]1NC(=O)N(S(=O)(=O)c2ccc(Cl)cc2)[C@@H]1OC`, the growth was 105% (inactive).

Consider `CCOC(=O)C1=CSC2=NC3=C(CCC/C3=C\c3ccc(Cl)cc3)C(c3ccc(Cl)cc3)N12` (stereo not given), for which the growth was 79.7% (inactive).

Take `CC(Br)C(OC(=O)c1ccccc1Cl)c1cc2c(cc1Br)OCO2` (stereo not given): the growth is 103% (inactive).

As to `O=C1c2ccccc2-c2nccc3cc(Cl)nc1c23`, the growth is 1.84% (active).

Consider `Cc1ccc(C2=C/C(=C/c3ccc(Br)cc3)C(=O)N2CCc2ccc(S(N)(=O)=O)cc2)cc1`, for which the growth was 96.7% (inactive).

With `COc1ccc2cc(Cn3cc[n+](Cc4ccc5ccccc5c4)c3)ccc2c1`, the growth was -46.6% (active).

On to `O=C1CCCCCCCCC(O)C(O)CCCC(c2cccs2)O1` (stereo not given), for which the growth was 77.9% (inactive).

Consider `O=C(c1ccccc1)N1N=C(c2ccc(-n3ccc(C(F)(F)F)n3)c(F)c2)CC1c1ccc[nH]1` (stereo not given), for which the growth was 101% (inactive).

`C[N+](C)(C)CCCCCCCCCC[N+](C)(C)C`: the growth is 96.5% (inactive).

For the compound `CNc1ccccc1C(N)=O`, the growth is 114% (inactive).

Regarding `C[C@]12CC[C@H](O)CC1=CC[C@@H]1[C@@H]2CC[C@]2(C)C(c3cccnc3)=CC[C@@H]12`, the growth was -25% (active).

On to `CC(=C(c1ccc(OCCN2CCCCC2)cc1)c1ccc(OCCN2CCCCC2)cc1)c1ccc(Cl)cc1`, for which the growth is -62% (active).

Regarding `CN(CCCCCCCCNc1ccnc2ccccc12)Cc1ccc(-c2ccc(-c3ccc(C#N)cc3)s2)cc1`, the growth is -58.4% (active).

Regarding `O=[N+]([O-])c1ccc(C(c2ccccc2)c2ccccc2)cc1`, the growth was 79.3% (inactive).

Take `COc1ccc(/C=C/C(=O)NCC(C)O)cc1` (stereo not given): the growth is 109% (inactive).

In the case of `Cc1ccccc1NC(=O)Cn1cc(CN2CCN(c3ccnc4cc(Cl)ccc34)CC2)nn1`, the growth was 22.2% (inactive).

As to `N#Cc1ccc(-c2csc(Nc3ccc4nc5n(c(=O)c4c3)CCC5)n2)cc1`, the growth is 103% (inactive).

`Cc1ncc(C(=O)Nc2ccc(CN3CCN(C)CC3)c(C(F)(F)F)c2)cc1C#Cc1cnc(N)c2ccc(C#N)cc12`: the growth is 13.2% (inactive).

Consider `COc1cc2ncnc(NC3CCC(O)CC3)c2cc1OC` (stereo not given), for which the growth was 97.7% (inactive).

Consider `O=C(O)c1cn(C2CC2)c2cc(N3CCN(C(=O)C[n+]4cccc5ccccc54)CC3)c(F)cc2c1=O`, for which the growth is 99.1% (inactive).

As for `COc1cc(/C=N/NC(=O)c2ccc(-n3cc(-c4ccccc4)nn3)cc2)cc(OC)c1OC`, the growth was 101% (inactive).

Turning to `C/C=C/C1OCC(CC)C(CCC)O1` (stereo not given), the growth was 88.1% (inactive).

For the compound `O=C1c2cccc3cccc(c23)C(=O)N1CC#Cc1ccc2c3c(cccc13)C(=O)N(CCN1CCNCC1)C2=O`, the growth is 93% (inactive).

As to `CC(CNc1nc(Nc2ccc(Cl)c(Cl)c2)nc(C(Cl)(Cl)Cl)n1)N(C)C` (stereo not given), the growth was -21% (active).

For `CCCCCCC(=O)C(C)C`, the growth is 101% (inactive).

`Cc1nn(-c2ccccc2)c(N)c1N=C1NC(=O)/C(=C/c2ccc(Cl)cc2)S1`: the growth was 74.3% (inactive).

`O=C(CCl)N(c1ccccc1)c1ccccc1`: the growth is 101% (inactive).

As to `NC(=O)NCC1CCCCC1`, the growth was 91.3% (inactive).

On to `CC(=O)Cc1ccccn1`, for which the growth was 85.4% (inactive).

In the case of `O=C1/C(=C/c2ccc(O)c(O)c2)COc2ccc(-c3ccccc3)cc21`, the growth is -15.8% (active).

In the case of `COc1ccc(/C=C2\SC(=O)N(CN3CCN(c4cc5c(cc4F)c(=O)c(C(=O)O)cn5C4CC4)CC3)C2=O)cc1`, the growth is 109% (inactive).

Turning to `O=C(/C=C\c1ccco1)/C=C/c1ccco1`, the growth is 106% (inactive).

For the compound `Nc1c(Cl)cc(N=Nc2ccccc2)cc1Cl`, the growth was 97.4% (inactive).

In the case of `c1ccc(-c2c(-c3ccccc3)[n+](Cc3ccc4ccccc4c3)cn2Cc2ccc3ccccc3c2)cc1`, the growth was -67.1% (active).

Turning to `C#CCOc1cccc(Nc2ncnc3cc(NC(=O)C=C)ccc23)c1`, the growth is -16.4% (active).

With `Nc1nc2c(c(=O)[nH]1)C(c1ccc3c(c1)OCO3)C=C(C(=O)O)N2` (stereo not given), the growth is 111% (inactive).

(Values after PubChem BioAssay (NCI).)
